Compound activity from PubChem.
Shown are actives, neighbours in structure and some others; about 21% of the full set was active somewhere.
ClpP mod = qHTS Assay for Activators of ClpP | ATP-dependent Clp protease proteolytic subunit (Bacillus subtilis (strain 168)), P80244 | actives 1.9% (n = 340,000) | purified B. subtilis ClpP, FRET peptide cleavage, 20 min | Potency, µM (doses to about 57.5 µM) | AID 651965, 2013; active = well fitted falling curve with a large enough effect; inconclusive = small, poorly fitted or top-dose-only effect; inactive = no such curve, though single readings can be large or run the other way; also: the source files actives as falling curves though it sought activators and does not explain the sign; nearly all actives have a fitted effect of over 65% in size
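Purified B. subtilis ClpP, 10 microg/mL final in Tris/HCl pH8 with KCl, BSA, glycerol and Tween-20, cleaved an Abz/nitrotyrosine-quenched decapeptide. Fluorescence (ex 320, em 430) was read at 0 and 20 min at room temperature. Delta was normalized to 5.8 microM ADEP and DMSO/no-enzyme controls.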
DRD3 antagonist = antagonists of human D3 dopamine receptor | AID 652054 | D3R cells, DiscoveRx beta-arrestin luminescence, antagonist mode; stronger effect = lower value | P35462 | actives 2.5% (n = 360,000) | max response, negative = inhibition, %; in the data active = max response below about -50%; inconclusive = no clear call, values can overlap the other calls
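Cells expressing the human receptor were seeded at 1500 cells/well, incubated overnight at 37 degrees C in 5% CO2, then exposed to library compounds with dopamine controls for 90 minutes at 37 degrees C before luminescent detection.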
IL1B secr inh = blocks inflammasome-driven IL-1 beta release | THP-1 LPS/ATP IL-1B secretion, AlphaLISA, 16 h; stronger effect = lower value | AID 743279 | activity change, % at 57.5 µM | actives 4.7% (n = 360,000); in the data active = activity change below about -50%; inconclusive = mostly about -30% to -49%
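THP-1 cells pretreated 1 hr with compounds (up to 57.5 uM final), then stimulated with LPS (250 ng/mL final) plus ATP (1.25 mM final); secreted IL-1B measured by AlphaLISA after 16 hr, decreased signal indicating inhibition.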
TDP1 cell noCPT = qHTS for Inhibitors of human tyrosyl-DNA phosphodiesterase 1 (TDP1): qHTS in cells in absence of CPT | DT40 Tdp1-/- hTDP1 cells, no CPT, ATP luminescence, 48 h | Potency, µM (doses to about 46.2 µM), actives largely listed as inhibitors | actives 15% (n = 420,000); also: nearly all actives have a fitted effect of over 55% in size
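Stably hTDP1-transfected Tdp1-null chicken DT40 cells were treated with library compounds minus camptothecin and grown for at least 48 hr at 37 °C, after which cellular ATP was quantified by luminescence.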
DT40 TDP1 CPT = growth inhibition of DT40 Tdp1-/-;hTDP1 cells with camptothecin (screen for TDP1 inhibitors); actives 12% (n = 420,000); chicken DT40 Tdp1-/-;hTDP1 cells + 20 nM CPT, ATP luminescence, 48 h; Potency, µM (doses to about 46.2 µM), usual class: inhibitors; also: nearly all actives have a fitted effect of over 55% in size
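Chicken DT40 Tdp1-/- cells stably complemented with human TDP1 were seeded at 400 cells/well in medium containing 20 nM camptothecin, exposed to pin-transferred compounds, and grown at 37 °C for at least 48 hr. Viability was read as ATP luminescence.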
D3 ag = activates the human D3 dopamine receptor | actives 0.58% (n = 410,000) | AID 652048 | P35462 | max activation, % | D3R DiscoveRx beta-arrestin cells, luminescence, 90 min; in the data active = max activation above about 30%
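Agonist mode: compounds and dopamine controls were applied to plated cells for 90 min at 37 degrees C after an overnight attachment at 1500 cells/well. Luminescent read-out followed 30 - 60 minutes at room temperature with DiscoveRx detection reagent.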
Numbers stand for hits. Unless noted, calls follow the shape of the dose curve; as a rule, active = well fitted inhibition curve with a large enough effect; inconclusive = small, poorly fitted or top-dose-only effect; inactive = flat fitted curve, though single readings scatter.

Screening COc1cc(C2C=C(Nc3ccccc3)C(=O)N2c2ccccc2)ccc1O (stereo not drawn) returned ClpP mod inactive, DRD3 antagonist inactive, IL1B secr inh inconclusive, TDP1 cell noCPT inconclusive, DT40 TDP1 CPT inconclusive and D3 ag inactive.
Screening COc1cc(C2C(C(=O)Nc3ccccc3C)=C(C)Nc3ncnn32)ccc1OCC(N)=O (stereo not drawn) returned ClpP mod inactive, TDP1 cell noCPT inactive, DT40 TDP1 CPT inactive and D3 ag inactive.
For Cc1cccn2cc(CSc3nnc(Nc4ccc(C(C)C)cc4)s3)nc12 the results were ClpP mod inactive, DRD3 antagonist inactive, IL1B secr inh inactive, TDP1 cell noCPT inconclusive, DT40 TDP1 CPT inconclusive and D3 ag inactive.
`CN=c1nc(-c2ccccc2)n(-c2ccccc2)s1` gave ClpP mod inactive, DRD3 antagonist inactive, IL1B secr inh inactive, TDP1 cell noCPT 6.51µM, DT40 TDP1 CPT 4.61µM and D3 ag inactive.
For COC(=O)c1ccccc1NC(=O)N1CCC(n2c(C)nc3cccnc32)CC1 the results were ClpP mod inactive, TDP1 cell noCPT inconclusive, DT40 TDP1 CPT inconclusive and D3 ag inactive.
`COc1cccc(CN(C)C(=O)/C=C/c2ccc(S(=O)(=O)N3CCCCCC3)cc2)c1` gave ClpP mod inactive, DRD3 antagonist inactive, IL1B secr inh -58, TDP1 cell noCPT inconclusive, DT40 TDP1 CPT inconclusive and D3 ag inactive.
`CC(C)Cn1cc(NC(=O)NCc2ccccc2)c2ccccc2c1=O` gave ClpP mod inactive, TDP1 cell noCPT inconclusive, DT40 TDP1 CPT inconclusive and D3 ag inactive.
For CCOC(=O)C1(CCOc2ccccc2)CCN(Cc2nccn2CC)CC1 the results were DRD3 antagonist inactive, IL1B secr inh inactive, TDP1 cell noCPT inconclusive, DT40 TDP1 CPT inconclusive and D3 ag inactive.
`O=C1CCN(Cc2ccc([N+](=O)[O-])cc2)CCN1[C@H](CO)c1ccccc1` gave ClpP mod inactive, DRD3 antagonist inactive, IL1B secr inh inactive, TDP1 cell noCPT inactive, DT40 TDP1 CPT inconclusive and D3 ag inactive.
`Cn1c(=O)c2c(-c3cccc(Br)c3)n(C(C)(C)CO)cc2n(C)c1=O` gave ClpP mod inactive, TDP1 cell noCPT inconclusive, DT40 TDP1 CPT inconclusive and D3 ag inactive.
For O=C(O)c1cc2ccccc2c(Cc2c(O)c(C(=O)O)cc3ccccc23)c1O the results were ClpP mod inactive, TDP1 cell noCPT inactive, DT40 TDP1 CPT inactive and D3 ag inactive.
O=C(CCOc1ccccc1)NO was read as ClpP mod inactive, TDP1 cell noCPT 11µM and DT40 TDP1 CPT 10µM.
C=CCN1c2ccccc2[C@]23C[C@@H](C(=O)OC)N(C(=O)c4cc(C)oc4C)C2=NC(C(=O)OC)=C(C(=O)OC)[C@H]13 was read as ClpP mod inactive, DRD3 antagonist inactive, IL1B secr inh -65, TDP1 cell noCPT inconclusive, DT40 TDP1 CPT inconclusive and D3 ag inactive.
For CCOC(=O)c1cnc2ccc(Br)cc2c1NCCN1CCOCC1 the results were ClpP mod inactive, TDP1 cell noCPT 21µM, DT40 TDP1 CPT 21µM and D3 ag inactive.
For O=S(=O)(Cc1ccccc1)C1CCCCC1O (stereo not drawn) the results were ClpP mod 14µM, DRD3 antagonist inactive, IL1B secr inh inactive, TDP1 cell noCPT inactive, DT40 TDP1 CPT inactive and D3 ag inactive.
CCOC(=O)C1(C)CCCN1C(=O)c1ccc(C)cc1 (stereo not drawn) was read as ClpP mod inactive, DRD3 antagonist inactive, IL1B secr inh inactive, TDP1 cell noCPT inactive, DT40 TDP1 CPT inactive and D3 ag inactive.
Screening COc1ccc(C(=O)c2cn(CC(=O)Nc3ccc4c(c3)OCO4)c3ccc(OC)cc3c2=O)cc1 returned ClpP mod inactive, TDP1 cell noCPT inconclusive, DT40 TDP1 CPT inconclusive and D3 ag inactive.
`Cn1ccc2c(N3CCCCCC3)cc3c(c21)C1CCC3O1` (stereo not drawn) gave ClpP mod inactive, DRD3 antagonist inactive, IL1B secr inh inactive, TDP1 cell noCPT inconclusive, DT40 TDP1 CPT 21µM and D3 ag inactive.
`COc1cccc(C2C(C#N)=C(N)N(N(C)C)C3=C2C(=O)CCC3)c1OC` (stereo not drawn) gave ClpP mod inactive, DRD3 antagonist inactive, IL1B secr inh inactive, TDP1 cell noCPT inactive, DT40 TDP1 CPT inactive and D3 ag inactive.
COc1ccc(OC)c(NC(=O)CSc2nc3ccccc3c(=O)n2CCC(=O)NC2CCCCC2)c1 was read as ClpP mod inactive, TDP1 cell noCPT inactive, DT40 TDP1 CPT inactive and D3 ag inactive.
COc1cccc(COC(=O)c2cc(=O)[nH]c3ccc(S(=O)(=O)N4CCOCC4)cc23)c1OC was read as ClpP mod inactive, DRD3 antagonist inactive, IL1B secr inh inactive, TDP1 cell noCPT inactive, DT40 TDP1 CPT inactive and D3 ag inactive.
For COc1ccccc1CNC(=O)CSc1nc2nc(C)c(Cc3ccccc3C)c(C)n2n1 the results were ClpP mod inactive, TDP1 cell noCPT 5.2µM, DT40 TDP1 CPT 15µM and D3 ag inactive.
CN1C(=O)C(O)(CC(=O)/C=C/c2ccco2)c2cc(Br)ccc21 (stereo not drawn) was read as ClpP mod inactive, DRD3 antagonist inactive, IL1B secr inh inactive, TDP1 cell noCPT 4.1µM, DT40 TDP1 CPT 6.5µM and D3 ag inactive.
For Cc1cc(C)c2oc(=O)cc(CN3CCC(C)CC3)c2c1 the results were DRD3 antagonist inactive, IL1B secr inh inactive, TDP1 cell noCPT 26µM, DT40 TDP1 CPT inconclusive and D3 ag inactive.
For COc1ccc(-c2nc3c4cnn(-c5ccccc5F)c4ncn3n2)cc1 the results were ClpP mod inactive, TDP1 cell noCPT inactive, DT40 TDP1 CPT inactive and D3 ag inactive.
For CNS(=O)(=O)c1cc(OC)c(OC)cc1CC(=O)OC the results were DRD3 antagonist inactive, IL1B secr inh inactive, TDP1 cell noCPT inactive, DT40 TDP1 CPT inactive and D3 ag inactive.
COc1ccc(NC(=S)Nc2ccc(OC(F)F)cc2)cn1 was read as DRD3 antagonist inactive, IL1B secr inh inactive, TDP1 cell noCPT inactive, DT40 TDP1 CPT inactive and D3 ag inactive.
